About 3,600 (1.2%) of roughly 300,000 compounds were called active. The entries come from a sample that favours actives as a whole. A number with no mark means an inactive call. Rule as the data show it: active = activation above about 30% (passing the limit was not always enough); inconclusive = no clear call, values can overlap the other calls.

The nature of this assay: activation of beta-catenin signaling reporter – cell-based, plate reader, single point, primary screen (AID 743398).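 Also: 0% = neutral control wells and 100% = positive control wells.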 Conditions: Wnt/beta-catenin reporter cell assay, activator, at 9.35 µM, hits give high values.
With `CC(=O)NC(c1cccs1)c1cc(Br)c2cccnc2c1O` (configuration not stated), the activation is -2.66%.

On to `CCc1cc(-c2nnn(CCC3COCCO3)c2CC)ccc1-c1cn(Cc2ccc3ccccc3c2)nn1` (configuration not stated), for which the activation is -3.93%.

`Cc1ccc(NC(=O)Nc2nnc(-c3ccncc3)s2)cc1`: the activation was 0.919%.

As for `Cc1c(C(=O)NCc2ccc(C#N)cc2)sc(=O)n1Cc1ccc(C(=O)N(C)C)cc1`, the activation was -0.79%.

Consider `CC(O)(c1cccc(F)c1)c1nc(-c2ccc3c(c2)OCO3)cs1` (configuration not stated), for which the activation was -1.63%.

Regarding `CN(C)C(=O)c1cccc(-c2cnc3sc(NCc4ccc5c(c4)OCO5)nn23)c1`, the activation is -6.39%.

In the case of `O=C(c1ccccc1)N1N=C(c2ccccc2O)CC1c1ccc(Br)cc1` (configuration not stated), the activation is -1.76%.

For `O=C(NS(=O)(=O)c1cccs1)[C@H]1O[C@@H](n2ccc(=O)[nH]c2=O)[C@H](O)[C@@H]1O`, the activation is -2.42%.

With `O=C1Oc2ccccc2C(=O)/C1=C/c1ccccc1O`, the activation is -4.19%.

As for `Cn1c(CCN2CCN(c3ccccn3)CC2)nc2cc(NS(=O)(=O)c3ccc(F)cc3)ccc21`, the activation was -2.6%.

In the case of `Cc1ccc(-n2c(C)cc(/C=C(\C#N)C(=O)NCC3CCCO3)c2C)cc1` (configuration not stated), the activation is 38.2% (active).

Take `C[C@H]1[C@H](c2ccccc2)Oc2cc(Br)ccc2S(=O)(=O)N1Cc1cccc(F)c1`: the activation was -3.84%.

For the compound `COC(=O)Cc1[nH]n(-c2nc3ccccc3s2)c(=O)c1C(C)=Nc1ccc(OC)cc1`, the activation was -8.84%.

On to `O=C(NCc1ccccc1)[C@@H]1CCCN1C(=O)[C@H]1CCCN1C(=O)c1cccc(Cl)c1`, for which the activation was 3.03%.

Take `NC(=O)CSc1nnc(NC(=O)c2ccc3ccccc3c2)s1`: the activation was 39.8% (active).

For the compound `COc1ccc(C(=O)O/N=C(\N)c2ccccn2)cc1[N+](=O)[O-]`, the activation is 17%.

`CCOC(=O)N1CCN(C(=O)c2ccccc2N(Cc2ccccc2)S(=O)(=O)c2ccc(OC)cc2)CC1`: the activation is -3.31%.

`COc1ccccc1N(C(=O)Cn1nnc2ccccc21)C(C(=O)NCc1ccco1)c1ccc(C)o1` (configuration not stated): the activation is -2.2%.

As to `CCOC(=O)C1(C)CCCN(C(=O)c2cccc(Cl)c2)C1` (configuration not stated), the activation is -1.09%.

`CN(C)c1ccc(C2Nc3ccccc3C(=O)N2NS(=O)(=O)c2ccccc2)cc1` (configuration not stated): the activation was -0.625%.

For the compound `COc1cccc(OCC(=O)Nc2ccccc2C(N)=O)c1`, the activation was 39.1% (active).

Turning to `COc1ccc(-c2nnc(-c3ccc4ccccc4c3)o2)cc1`, the activation was 3.21%.

Consider `CCCC(=O)N=c1sc2cccc(F)c2n1C`, for which the activation was 5.33%.

`COc1cccc(CNc2nc(NCc3cccs3)nc3ccsc23)c1`: the activation is -1.69%.

In the case of `COc1ccccc1-c1cc(C(=O)N2CCCCC2)no1`, the activation was 0.293%.

`COC(=O)[C@]12C[C@H](CC(=O)NCc3ccc(OC)c(OC)c3)C(=O)N(Cc3ccccc3)C1=C[C@H](C(C)C)O[C@@H]2C1CC1`: the activation is -0.346%.

With `NC(=O)c1ccccc1N(Cc1ccccc1)S(=O)(=O)c1ccccc1`, the activation was 30% (active).

As to `CC(C)(C)n1cnnc1Sc1ccc([N+](=O)[O-])cn1`, the activation was 37.4% (active).

As for `COc1ccc(-c2cc(C(=O)NCCCn3ccnc3)no2)cc1`, the activation is 6.05%.

As for `O=C1/C(=C/c2cccs2)CCc2ccccc21`, the activation was 24.6%.

Regarding `C=CC[C@]12C[C@@]3(O[C@H](c4ccc(C(F)(F)F)cc4)N=C3C[C@H](c3ccc(OC)cc3)[C@H]1C)N(C1CCN(Cc3ccccc3)CC1)C2=O`, the activation is -5.8%.

With `CCN1C(=O)[C@@H]2[C@@H]3CN(S(=O)(=O)c4ccccc4C)[C@@H](c4ccc(Cl)cc4)[C@@H]3C(=O)C[C@@H]2C1=O`, the activation was -1.76%.

Turning to `COc1ccc(C2=NN(C(=O)c3ccccc3C(=O)O)C(c3ccccc3O)C2)cc1` (configuration not stated), the activation was 42.7% (active).

Consider `CN1C(=O)C2CC(O)C(SC3CC4C(=O)N(C)C(=O)C4CC3O)CC2C1=O` (configuration not stated), for which the activation is -1.16%.

On to `Cc1ccc(C(O)c2ncc(-c3ccccc3F)[nH]2)cc1F` (configuration not stated), for which the activation was -2%.

`O=C(NCc1ccccc1)[C@H]1CCCN1C(=O)[C@@H]1CCCN1C(=O)c1ccc(Cl)cc1Cl`: the activation was -5.01%.

As for `COCCNC(=S)N(C)[C@H]1C[C@H]2c3[nH]c4ccccc4c3CCN2C[C@H]1[C@H](C)O`, the activation is -0.111%.

Take `O=C(CN1CCN(S(=O)(=O)/C=C/c2ccccc2)CC1)Nc1ccc(N2CCOCC2)cc1`: the activation was -0.917%.

As to `COc1ccccc1N=Cc1c(O)c2ccccc2oc1=O`, the activation is 59% (active).

Consider `CC(C)C[C@H](NC(=O)CC1CCCC1)C(=O)N1CCC[C@H]1C(=O)NCc1ccccc1`, for which the activation is 3.46%.

With `COC(=O)C1=C(C)N(Cc2ccc(C(F)(F)F)cc2)C(=NCc2ccccc2)NC1c1ccccc1C(F)(F)F` (configuration not stated), the activation is -11.5%.

Turning to `CN1CCN(CCNC(=O)Nc2ccccc2[N+](=O)[O-])CC1`, the activation is -0.54%.

Turning to `O=C(NCCc1c[nH]c2ccccc12)c1cc2ccccc2oc1=O`, the activation is 40.4% (active).

Consider `Cc1ccc(F)c(S(=O)(=O)NC(=O)C2(C)CCN2C(=O)c2ccco2)c1` (configuration not stated), for which the activation is -0.487%.

As to `CC(C)c1cc(C(=O)NC2CCCCCC2)c2ccccc2n1`, the activation is -2.8%.

As to `COc1ccc(C(=O)NCc2ccc(Cl)cc2)cc1S(=O)(=O)N1CCCC1`, the activation was -0.0405%.

As for `c1ccc(C(=NNc2nc3ccccc3s2)c2ccccn2)cc1`, the activation is 5.23%.

In the case of `CCOC(=O)c1c(NC(=S)SC)sc(C(=O)N2CCc3ccccc3C2)c1C`, the activation was -0.956%.

For `COc1ccc(OC)c(NC(=O)C2CCCN2S(=O)(=O)c2ccc3c(c2)CC(C)N3C(C)=O)c1` (configuration not stated), the activation was -5.88%.

`COc1ccc(SSc2ccc(OC)cc2C(=O)O)c(C(=O)O)c1`: the activation was -2.15%.

For the compound `Cc1cc2nc(-c3ccc(F)cc3)c(Cc3ccsc3)n2c(C)c1Br`, the activation is -0.642%.

`CCc1noc(C)c1C(=O)Nc1nc2ccc(OC)cc2s1`: the activation was 9.85%.

Consider `CCc1ccccc1NC(=O)CN1CCN(C(=O)c2cc(C3CC3)nn2-c2ccccc2)CC1`, for which the activation was -4.73%.

Consider `CC1(C(=O)Nc2cccc3cccnc23)CCN1C(=O)CCC1CCCC1` (configuration not stated), for which the activation was -4.88%.

On to `NC(=O)c1ncn([C@@H]2O[C@H](C(=O)O)[C@@H](O)[C@H]2O)n1`, for which the activation is 3.51%.

Take `O=S1(=O)c2ccc(Br)cc2-n2nncc2CN1Cc1cccc(Cl)c1`: the activation was -0.853%.

For `O=C(NC(=O)c1ccccc1)Nc1ccccc1O`, the activation was 40.2% (active).

Consider `CC(C)Cc1cc(C(=O)NCCc2ccccc2)no1`, for which the activation is 28.6%.

As for `O=C(CSc1nc2ccccc2o1)N1c2ccccc2Sc2ccc(Cl)cc21`, the activation was -2.83%.

For the compound `COC(=O)[C@H](CC(C)C)NC(=O)N1CCCCC1C` (some centres not stated), the activation was 39.6% (active).

For `COC(=O)[C@]12C[C@H](CC(=O)NCCCCc3ccccc3)C(=O)N(Cc3ccc4c(c3)OCO4)C1=C[C@H](C(C)(C)C)O[C@@H]2C`, the activation is -8.78%.

On to `COc1cccc(OCc2cc(C(=O)N3CCN(C(=O)c4ccco4)CC3)no2)c1`, for which the activation is 31.4% (active).

For `Cc1nc2ccc(NC(=O)C3CCCCC3)cc2s1`, the activation is 15.2%.

For the compound `CC(C)CNC(=O)c1cc(-c2ccc(Br)cc2)on1`, the activation was 26.3%.

On to `Cc1c(C(=O)Nc2ccccn2)oc2ccc(Br)cc12`, for which the activation was 34.7% (active).

For the compound `COc1ccc(O)c(/C=N/N=C/c2cccc([N+](=O)[O-])c2)c1`, the activation was 5.49%.

`CN(C)S(=O)(=O)c1cc(C(=O)Nc2ccn(C)n2)c(Cl)cc1Cl`: the activation was 1.22%.

Take `O=C(CSC(=S)N1CCOCC1)c1ccccc1`: the activation is 9.4%.

On to `CCCc1cc(C(=O)Nc2ccc(C(=O)OC)cc2)cs1`, for which the activation was 0.573%.

For the compound `CCCCCCCCN1C(=O)[C@@H](CC(=O)NCCCC)C[C@@]2(C(=O)OC)C1=C[C@H](C(C)(C)C)O[C@@H]2C`, the activation is -3%.

Consider `CC(C)(C)CC(=O)Nc1nc(C(N)Cc2ccc(C(F)(F)F)cc2)cs1` (configuration not stated), for which the activation was -3.02%.

Take `O=C(COc1ccc2oc3c(c2c1)CCCC3)Nc1ccccn1`: the activation was 39.6% (active).

For `COc1ccc(C2=NN(C(C)=O)C(c3ccccc3)C2)cc1` (configuration not stated), the activation is 3.24%.

On to `O=C(C(=O)N1CCC(CNS(=O)(=O)Cc2ccccc2)CC1)c1cc2ccccc2o1`, for which the activation was -4.41%.

Consider `COC(=O)C1=C(C)N(Cc2ccccc2C(F)(F)F)C(=NCc2ccc(C(F)(F)F)cc2)NC1c1ccc(F)cc1` (configuration not stated), for which the activation was -3.9%.

Regarding `Cc1[nH]nc2c1C(c1ccc(Br)cc1)NC2=O` (configuration not stated), the activation was 1.31%.

Turning to `O=C(CCc1ccc(O)cc1)NN=Cc1cc(Br)ccc1O`, the activation was -2.84%.

Consider `CC(=O)Nc1ccc(C(=O)/C=C/c2ccc[nH]2)cc1`, for which the activation is 42.8% (active).

`Cc1ccc(-c2cnc(C(O)c3cc(Cl)cc(Cl)c3)[nH]2)cc1` (configuration not stated): the activation is -5.54%.

`CSc1ccc(CN2CCC2(C)C(=O)NCc2ccccc2Br)cc1` (configuration not stated): the activation was -0.564%.

Consider `Cc1ccc(Cl)cc1NC(=O)c1ccccn1`, for which the activation is -3.27%.

For `COc1cc(OC)cc(-c2cc3ccc(F)cc3cn2)c1`, the activation is 42.1% (active).

For `Cc1noc(C)c1C(=O)Nc1ccccn1`, the activation was -1.19%.

Regarding `CCc1nc2c(OCCOc3ccccc3)cccn2c1N(C=O)Cc1ccc(OC)cc1`, the activation is -2.79%.

Take `CCc1nc2c(OCc3ccc(Cl)cc3Cl)cccn2c1N(C)C(=O)C(C)C`: the activation was -1.94%.

Regarding `C=CCNC(=O)c1ccc2c3n(nc2c1)-c1ccc(C)cc1CO3`, the activation was 38.9% (active).

As to `Nc1ccc(-c2nnc(-c3ccccc3)o2)cc1`, the activation is 2.79%.

(Values after PubChem BioAssay AID743398 (Broad Institute, 2014).)
